# Inconclusive results are not listed. Activity calls are given as the source filed them. The calls were made as follows, unless noted: active = hit-call score of the fitted dose curve at least 0.9, where 1 is the maximum; inconclusive = response in the unintended direction; inactive = score below 0.9.
# Legend:
# [1] = molecular target: human Peroxisome Proliferator-activated Receptor alpha (PPARa), PPARA (gene 5465) (UniProt Q07869); experiment: ATG_PPARa_TRANS: Attagene TRANS-FACTORIAL HepG2 Assay for human Peroxisome Proliferator-activated Receptor alpha (PPARa) (AID 2283001)
# Outline: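 HepG2 cells transiently transfected with multiplexed GAL4-UAS reporter units and chimeric NR-Gal4 constructs were dosed for 24 h. Reporter mRNA was measured by RT-PCR with fluorescent labelling and capillary electrophoresis; gain of signal fitted against DMSO.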
# [2] = read-out: Intercellular Adhesion Molecule 1 (ICAM1), ICAM1 (gene 3383); experiment: BSK_3C_ICAM1: BioMAP Diversity Plus: 3C Assay for Intercellular Adhesion Molecule 1 (ICAM1) Biomarker Activity (AID 2283003; active = hit-call score of the fitted dose curve at least 0.9, where 1 is the maximum; inactive = score below 0.9); conditions: primary human endothelial cells (HUVEC); actives raise or lower the signal
# Outline: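 Human vascular endothelial primary cells, 3C conditions, 24 h treatment. ICAM-1 by ELISA.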
# [3] = molecular target: human Retinoic Acid Receptor beta (RARb), RARB (gene 5915) (UniProt P10826); experiment: ATG_RARb_TRANS: Attagene TRANS-FACTORIAL HepG2 Assay for human Retinoic Acid Receptor beta (AID 2283004)
# Outline: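 Induction of reporter mRNA from a chimeric RARb-Gal4 construct was measured by RT-PCR, FAM labelling, HpaI digestion and capillary electrophoresis. Measurements followed 24 h compound treatment of transiently transfected human HepG2 liver cells, with DMSO as baseline.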
# [4] = BSK_3C_Proliferation: Cell Proliferation Assessment in the BioMAP Diversity Plus: 3C Assay (AID 2283006; active = hit-call score of the fitted dose curve at least 0.9, where 1 is the maximum; inactive = score below 0.9;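 as to AC50: potency may reflect either rise or fall in cell number versus DMSO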); conditions: primary human endothelial cells (HUVEC)
# Outline: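 Proliferation of human vascular endothelial primary cells after 48 h dosing, quantified as SRB-stained protein at 560 nm relative to DMSO.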
# [5] = molecular target: Peroxisome proliferator-activated receptor gamma (Homo sapiens) (UniProt P37231); experiment: ATG_PPARg_TRANS: Attagene TRANS-FACTORIAL HepG2 Assay for human Peroxisome Proliferator-activated Receptor-gamma (PPARg) (AID 2283007)
# Outline: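 Liver-derived HepG2 cells expressing an exogenous NR-Gal4 chimera alongside GAL4-UAS reporter genes; 24 h exposure. Fluorescence of reporter RT-PCR products, separated by capillary electrophoresis, gives mRNA induction relative to DMSO.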
# [6] = molecular target: Nuclear receptor subfamily 1 group I member 2 (Homo sapiens) (UniProt O75469); experiment: ATG_PXR_TRANS: Attagene TRANS-FACTORIAL HepG2 Assay for human Pregnane X Receptor (PXR) (AID 2283008)
# Outline: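 HepG2 cells transiently transfected with GAL4-UAS reporter units and PXR-Gal4 chimera, exposed 24 h. Reporter mRNA quantified by RT-PCR, fluorescent labelling, HpaI digestion and capillary electrophoresis; gain of signal vs DMSO.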
# [7] = molecular target: human Retinoic Acid Receptor gamma (RARg), RARG (gene 5916) (UniProt P13631); experiment: ATG_RARg_TRANS: Attagene TRANS-FACTORIAL HepG2 Assay for human Retinoic Acid Receptor gamma (RARg) (AID 2283009)
# Outline: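 HepG2, RARg-GAL4 TRANS system, 24 h exposure; reporter mRNA by RT-PCR + CE fluorescence; increase over DMSO.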
# [8] = molecular target: human RAR-related Orphan Receptor beta (RORb), RORB (gene 6096) (UniProt Q92753); experiment: ATG_RORb_TRANS: Attagene TRANS-FACTORIAL HepG2 Assay for human RAR-related Orphan Receptor beta (RORb) (AID 2283010);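 as to AC50: potency for increased reporter mRNA meaning activation of RORb-Gal4 chimera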
# Outline: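 In this TRANS-format test, human HepG2 cells express chimeric NR-Gal4 fusion proteins driving GAL4-UAS reporters. After 24 h dosing, reporter transcripts are measured by fluorescent RT-PCR/capillary electrophoresis, with DMSO as negative control.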
# [9] = molecular target: human Peroxisome Proliferator-activated Receptor delta (PPARd), PPARD (gene 5467) (UniProt Q03181); experiment: ATG_PPARd_TRANS: Attagene TRANS-FACTORIAL HepG2 Assay for human Peroxisome Proliferator-activated Receptor delta (PPARd) (AID 2283002)
# Outline: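 HepG2 cells transiently transfected with multiplexed GAL4-UAS reporter units and exogenous chimeric NR-Gal4 proteins; 24 h compound exposure. Reporter mRNA measured by RT-PCR, 6-FAM labelling, HpaI digestion and capillary electrophoresis; gain of signal versus DMSO.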
# [10] = molecular target: Retinoic acid receptor alpha (Homo sapiens) (UniProt P10276); experiment: ATG_RARa_TRANS: Attagene TRANS-FACTORIAL HepG2 Assay for human Retinoic Acid Receptor alpha (RARa) (AID 2283005)
# Outline: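 HepG2 cells transiently transfected with multiple reporter units expressing chimeric RARα-GAL4 fusion, with GAL4-UAS-driven reporters. After 24 h compound exposure, reporter mRNA induction quantified by RT-PCR and capillary electrophoresis with fluorescent labeling; gain-of-signal fitted relative to DMSO control.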
# Retinoic acid receptor alpha (Homo sapiens), sequence (P10276 whole entry, looked up, the tested form may be a part): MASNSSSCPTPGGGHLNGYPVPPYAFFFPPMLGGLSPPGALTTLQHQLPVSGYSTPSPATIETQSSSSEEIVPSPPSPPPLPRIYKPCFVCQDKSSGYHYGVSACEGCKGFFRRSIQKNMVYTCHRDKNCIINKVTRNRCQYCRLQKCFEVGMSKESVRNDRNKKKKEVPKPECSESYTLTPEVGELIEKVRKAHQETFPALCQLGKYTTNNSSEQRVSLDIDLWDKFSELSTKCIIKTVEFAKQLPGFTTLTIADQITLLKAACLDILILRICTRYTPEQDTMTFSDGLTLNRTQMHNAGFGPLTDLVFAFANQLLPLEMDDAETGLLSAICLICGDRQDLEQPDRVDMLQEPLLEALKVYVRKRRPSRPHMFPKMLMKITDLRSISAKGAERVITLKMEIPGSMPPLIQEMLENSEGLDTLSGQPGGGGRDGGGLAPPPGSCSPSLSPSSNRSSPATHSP
# human Peroxisome Proliferator-activated Receptor alpha (PPARa), PPARA (gene 5465), sequence (Q07869 whole entry, looked up, the tested form may be a part): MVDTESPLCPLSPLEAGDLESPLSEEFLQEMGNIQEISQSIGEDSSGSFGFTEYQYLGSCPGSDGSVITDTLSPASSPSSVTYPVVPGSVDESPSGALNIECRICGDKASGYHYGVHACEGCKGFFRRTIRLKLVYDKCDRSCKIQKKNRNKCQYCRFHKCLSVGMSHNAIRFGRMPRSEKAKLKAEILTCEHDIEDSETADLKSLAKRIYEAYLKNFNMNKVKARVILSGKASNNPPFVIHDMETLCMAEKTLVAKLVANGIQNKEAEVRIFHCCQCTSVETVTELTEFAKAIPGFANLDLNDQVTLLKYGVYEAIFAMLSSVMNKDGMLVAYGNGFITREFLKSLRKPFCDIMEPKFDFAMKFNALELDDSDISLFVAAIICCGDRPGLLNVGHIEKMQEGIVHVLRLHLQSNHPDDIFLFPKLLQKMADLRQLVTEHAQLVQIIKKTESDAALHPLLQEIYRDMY
# Nuclear receptor subfamily 1 group I member 2 (Homo sapiens), sequence (O75469 whole entry, looked up, the tested form may be a part): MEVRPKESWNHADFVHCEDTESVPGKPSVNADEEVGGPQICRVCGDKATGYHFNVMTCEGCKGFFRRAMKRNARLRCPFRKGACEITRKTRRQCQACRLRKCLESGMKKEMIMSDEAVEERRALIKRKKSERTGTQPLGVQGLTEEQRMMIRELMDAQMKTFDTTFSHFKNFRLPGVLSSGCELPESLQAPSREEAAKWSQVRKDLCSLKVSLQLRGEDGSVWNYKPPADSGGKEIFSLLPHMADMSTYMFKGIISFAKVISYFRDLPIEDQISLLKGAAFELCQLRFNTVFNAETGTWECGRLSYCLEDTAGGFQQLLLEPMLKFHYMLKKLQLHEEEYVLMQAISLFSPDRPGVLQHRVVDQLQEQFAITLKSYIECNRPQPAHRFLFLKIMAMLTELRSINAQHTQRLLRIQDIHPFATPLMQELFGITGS
# human Retinoic Acid Receptor beta (RARb), RARB (gene 5915), sequence (P10826 whole entry, looked up, the tested form may be a part): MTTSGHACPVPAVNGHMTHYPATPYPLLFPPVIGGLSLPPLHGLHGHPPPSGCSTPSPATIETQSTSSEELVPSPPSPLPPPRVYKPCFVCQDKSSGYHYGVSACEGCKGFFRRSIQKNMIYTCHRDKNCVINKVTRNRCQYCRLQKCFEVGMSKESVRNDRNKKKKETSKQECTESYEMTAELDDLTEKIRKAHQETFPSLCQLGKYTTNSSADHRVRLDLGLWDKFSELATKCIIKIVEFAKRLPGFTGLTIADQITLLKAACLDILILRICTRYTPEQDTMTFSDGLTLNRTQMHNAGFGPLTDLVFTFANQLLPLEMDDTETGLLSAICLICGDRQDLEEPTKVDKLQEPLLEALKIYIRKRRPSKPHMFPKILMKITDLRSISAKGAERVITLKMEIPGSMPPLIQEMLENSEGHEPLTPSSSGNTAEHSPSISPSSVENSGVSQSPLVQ
# Peroxisome proliferator-activated receptor gamma (Homo sapiens), sequence (P37231 whole entry, looked up, the tested form may be a part): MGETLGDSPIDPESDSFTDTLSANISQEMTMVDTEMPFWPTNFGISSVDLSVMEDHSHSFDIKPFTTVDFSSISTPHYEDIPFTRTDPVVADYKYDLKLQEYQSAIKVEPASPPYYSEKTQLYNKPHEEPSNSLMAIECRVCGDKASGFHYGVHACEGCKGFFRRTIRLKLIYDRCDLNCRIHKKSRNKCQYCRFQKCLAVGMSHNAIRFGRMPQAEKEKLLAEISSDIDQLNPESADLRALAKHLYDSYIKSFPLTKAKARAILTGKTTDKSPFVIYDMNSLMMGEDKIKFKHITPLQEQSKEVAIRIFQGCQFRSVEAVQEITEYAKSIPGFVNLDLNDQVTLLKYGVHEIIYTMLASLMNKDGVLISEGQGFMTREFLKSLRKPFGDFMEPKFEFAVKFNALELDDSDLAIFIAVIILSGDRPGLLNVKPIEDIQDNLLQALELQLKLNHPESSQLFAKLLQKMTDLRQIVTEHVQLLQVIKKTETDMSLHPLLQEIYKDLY
# human Retinoic Acid Receptor gamma (RARg), RARG (gene 5916), sequence (P13631 whole entry, looked up, the tested form may be a part): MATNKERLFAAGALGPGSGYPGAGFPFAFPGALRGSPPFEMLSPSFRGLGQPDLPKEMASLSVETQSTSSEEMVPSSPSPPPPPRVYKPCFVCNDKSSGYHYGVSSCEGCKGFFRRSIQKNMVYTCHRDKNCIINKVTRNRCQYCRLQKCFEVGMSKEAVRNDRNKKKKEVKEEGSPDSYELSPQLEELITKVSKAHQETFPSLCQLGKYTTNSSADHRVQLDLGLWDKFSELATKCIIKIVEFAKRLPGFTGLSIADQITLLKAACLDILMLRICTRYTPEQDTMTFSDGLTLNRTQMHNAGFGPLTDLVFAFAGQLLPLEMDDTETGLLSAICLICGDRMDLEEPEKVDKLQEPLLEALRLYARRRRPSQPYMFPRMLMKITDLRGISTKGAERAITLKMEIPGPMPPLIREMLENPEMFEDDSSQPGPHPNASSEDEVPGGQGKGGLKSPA
# human RAR-related Orphan Receptor beta (RORb), RORB (gene 6096), sequence (Q92753 whole entry, looked up, the tested form may be a part): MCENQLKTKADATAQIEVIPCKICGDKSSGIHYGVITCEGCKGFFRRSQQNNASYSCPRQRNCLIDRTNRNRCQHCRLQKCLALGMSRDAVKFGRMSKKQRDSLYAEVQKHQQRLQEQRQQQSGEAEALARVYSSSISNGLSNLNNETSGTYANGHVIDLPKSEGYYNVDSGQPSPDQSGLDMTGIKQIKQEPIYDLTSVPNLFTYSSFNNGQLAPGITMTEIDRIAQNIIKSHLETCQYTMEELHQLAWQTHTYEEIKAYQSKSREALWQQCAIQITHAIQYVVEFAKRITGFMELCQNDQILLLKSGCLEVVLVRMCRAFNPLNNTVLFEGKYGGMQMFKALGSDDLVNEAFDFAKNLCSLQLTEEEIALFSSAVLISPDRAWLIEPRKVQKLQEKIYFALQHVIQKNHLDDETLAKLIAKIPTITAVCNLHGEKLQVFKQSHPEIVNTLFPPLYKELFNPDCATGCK
# human Peroxisome Proliferator-activated Receptor delta (PPARd), PPARD (gene 5467), sequence (Q03181 whole entry, looked up, the tested form may be a part): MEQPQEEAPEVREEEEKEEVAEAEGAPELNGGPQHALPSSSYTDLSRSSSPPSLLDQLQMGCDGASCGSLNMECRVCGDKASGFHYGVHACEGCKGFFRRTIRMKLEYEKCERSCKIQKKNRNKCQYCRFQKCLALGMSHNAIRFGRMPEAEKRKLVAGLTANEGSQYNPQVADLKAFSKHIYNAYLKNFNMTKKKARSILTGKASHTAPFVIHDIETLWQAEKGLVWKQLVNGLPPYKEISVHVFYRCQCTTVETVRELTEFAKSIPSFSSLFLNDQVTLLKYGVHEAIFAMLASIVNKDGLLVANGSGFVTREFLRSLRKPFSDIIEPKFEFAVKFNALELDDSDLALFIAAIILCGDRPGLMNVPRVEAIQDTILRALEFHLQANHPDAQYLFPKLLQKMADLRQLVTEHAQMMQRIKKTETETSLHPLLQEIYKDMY
smiles,measurement,setting,value
COc1cc(C(C)C)c2c(c1)S(=O)(=O)N(COc1cc(=O)n3cccc(OCCN4CCCCC4)c3n1)C2=O,outcome,[1],inactive
same,outcome,[2],inactive
same,outcome,[3],inactive
same,AC50,[4],4.63 µM (active)
same,AC50,[5],2.75 µM (active)
same,AC50,[6],0.836 µM (active)
same,outcome,[7],inactive
same,AC50,[8],3.53 µM (active)
Cc1ccc(S(=O)(=O)NC(=O)NN2CCCCCC2)cc1,outcome,[1],inactive
same,outcome,[2],inactive
same,outcome,[4],inactive
same,outcome,[5],inactive
same,outcome,[6],inactive
same,outcome,[7],inactive
same,outcome,[8],inactive
OCC(CO)(CO)CO,outcome,[1],inactive
same,outcome,[2],inactive
same,outcome,[4],inactive
same,outcome,[5],inactive
same,outcome,[6],inactive
NNC(=O)c1ccncc1,outcome,[1],inactive
same,outcome,[9],inactive
same,outcome,[4],inactive
same,outcome,[5],inactive
same,outcome,[6],inactive
same,outcome,[8],inactive
CCCCCCCC1CCC(=O)O1 (stereo unspecified),outcome,[1],inactive
same,outcome,[2],inactive
same,outcome,[10],inactive
same,outcome,[4],inactive
same,outcome,[5],inactive
same,outcome,[6],inactive
same,outcome,[7],inactive
Cc1nccn1-c1ccc(Sc2cccc(C3(C(N)=O)CCOCC3)c2)cc1,outcome,[1],inactive
same,outcome,[2],inactive
same,outcome,[3],inactive
same,outcome,[10],inactive
same,AC50,[4],11.1 µM (active)
same,AC50,[5],1.85 µM (active)
same,outcome,[6],inactive
same,outcome,[7],inactive
same,outcome,[8],inactive
CCc1cccc(CC)c1N,outcome,[4],inactive
same,outcome,[6],inactive
CCOc1ccc2[nH]cc(C(=O)NCc3ccccc3)c(=O)c2n1,outcome,[4],inactive
same,outcome,[5],inactive
same,AC50,[6],13 µM (active)
CCCCC(CC)C(=O)OCCOCCOCCOC(=O)C(CC)CCCC (stereo unspecified),outcome,[10],inactive
same,outcome,[4],inactive
same,outcome,[5],inactive
same,AC50,[6],27.5 µM (active)
CC(C)CC(C)O (stereo unspecified),outcome,[10],inactive
same,outcome,[4],inactive
COc1cc2c(c(OC)c1OC)-c1ccc(OC)c(=O)cc1[C@@H](NC(C)=O)CC2,outcome,[2],inactive
same,AC50,[4],0.148 µM (active)
same,outcome,[5],inactive
same,outcome,[6],inactive
same,outcome,[7],inactive
Nc1ccn([C@@H]2O[C@H](CO)[C@@H](O)[C@@H]2O)c(=O)n1,AC50,[4],0.519 µM (active)
same,outcome,[7],inactive
OCCNCCO,outcome,[4],inactive
OCCOCCOCCO,outcome,[4],inactive
same,outcome,[5],inactive
COCc1nnc(-c2ccc[n+]([O-])c2)n1-c1c(Cl)c(Cl)cc2[nH]c(=O)c(=O)[nH]c12,outcome,[2],inactive
same,outcome,[4],inactive
same,outcome,[6],inactive
CCCCCOC(C)=O,outcome,[2],inactive
same,AC50,[4],20.8 µM (active)
same,outcome,[8],inactive
O=c1[nH]cnc2c1ncn2[C@H]1CC[C@@H](CO)O1,outcome,[3],inactive
same,outcome,[4],inactive
same,outcome,[5],inactive
same,outcome,[6],inactive
CCCCCCCCN(C)C,outcome,[2],inactive
same,outcome,[4],inactive
same,outcome,[6],inactive
same,outcome,[7],inactive
CCCCCCOC(=O)CC(CC(=O)OCCCCCC)(OC(=O)CCC)C(=O)OCCCCCC,outcome,[4],inactive
same,outcome,[5],inactive
same,outcome,[6],inactive
same,outcome,[8],inactive
OC[C@H]1O[C@@H]2O[C@H]3[C@H](O)[C@@H](O)[C@@H](O[C@H]4[C@H](O)[C@@H](O)[C@@H](O[C@H]5[C@H](O)[C@@H](O)[C@@H](O[C@H]6[C@H](O)[C@@H](O)[C@@H](O[C@H]7[C@H](O)[C@@H](O)[C@@H](O[C@H]1[C@H](O)[C@H]2O)O[C@@H]7CO)O[C@@H]6CO)O[C@@H]5CO)O[C@@H]4CO)O[C@@H]3CO,outcome,[10],inactive
same,outcome,[4],inactive
same,outcome,[7],inactive
same,outcome,[8],inactive
COS(C)(=O)=O,outcome,[2],inactive
same,outcome,[4],inactive
same,outcome,[5],inactive
same,outcome,[8],inactive
CCCOc1ccc(S(=O)(=O)N2CCN(CC)CC2)cc1-c1nc2c(CC)n(Cc3ccccn3)nc2c(=O)[nH]1,outcome,[4],inactive
same,AC50,[5],7.76 µM (active)
same,AC50,[6],1.17 µM (active)
same,outcome,[7],inactive
FC(F)C(F)(F)COCC1CO1 (stereo unspecified),outcome,[2],inactive
same,outcome,[4],inactive
same,outcome,[5],inactive
same,outcome,[8],inactive
C=CN1CCCC1=O,outcome,[4],inactive
Cc1nc(-c2ccccn2)ncc1C(=O)Nn1cc(C)c2cc(F)ccc21,outcome,[3],inactive
same,outcome,[4],inactive
same,AC50,[5],7.87 µM (active)
same,AC50,[6],0.775 µM (active)
CC(C)C(=O)Nc1ccc([N+](=O)[O-])c(C(F)(F)F)c1,outcome,[4],inactive
same,AC50,[5],49 µM (active)
same,AC50,[6],6.92 µM (active)
CCCCOC(=O)c1ccccc1,outcome,[4],inactive
same,outcome,[5],inactive
same,outcome,[6],inactive
CC[C@H](C)C(=O)O[C@H]1C[C@H](O)C=C2C=C[C@H](C)[C@H](CC[C@@H](O)C[C@@H](O)CC(=O)O)[C@H]21,outcome,[4],inactive
same,outcome,[7],inactive
CCOC(N)=O,outcome,[2],inactive
same,outcome,[4],inactive
same,outcome,[8],inactive
O=C(O)[C@H](O)[C@@H](O)C(=O)O,outcome,[4],inactive
same,outcome,[5],inactive
same,outcome,[8],inactive
OC(Cn1cncn1)(Cn1cncn1)c1ccc(F)cc1F,outcome,[2],inactive
same,outcome,[4],inactive
same,outcome,[6],inactive
NC(=O)NN=Cc1ccc([N+](=O)[O-])o1,outcome,[2],inactive
same,outcome,[4],inactive
same,outcome,[5],inactive
c1ccc(C(O[C@@H]2CCCN(CCc3ccc4c(c3)OCO4)C2)c2ccccc2)cc1,AC50,[4],28.5 µM (active)
same,AC50,[5],20.7 µM (active)
same,AC50,[6],0.916 µM (active)
NC(N)=O,outcome,[4],inactive

# — PubChem BioAssay (EPA / NIEHS)
